PubChem BioAssay (EPA / NIEHS)
Active and inactive are the calls of the source. The calls were made as follows: active = hit-call score of the fitted dose curve at least 0.9, where 1 is the maximum; inactive = score below 0.9.

experiment: APR_HepG2_CellLoss_72hr: Apredica 72-hour HepG2 Assay for Cell Loss (AID 2282915); conditions: high-content imaging
Summary of the method: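 Cell number comes from Hoechst 33342-labelled nuclei, imaged at 20x after 3.7% formaldehyde fixation. Dosing was 0.39–200 uM, ten concentrations in duplicate, 0.5% DMSO final, for 72 h. Bidirectional fit relative to DMSO baseline.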

| SMILES | AC50 | outcome |
| --- | --- | --- |
| C[C@]12CC[C@@H]3c4ccc(O)cc4CC[C@H]3[C@@H]1CC[C@H]2O | 75.6 µM (active) |  |
| CC(C)(C)c1csc(-c2cc3cc(OCc4ccccc4CC(=O)O)ccc3o2)n1 |  | inactive |
| Cc1oc2c(NC(=O)c3c(Cl)cccc3Cl)cccc2c1C(C)(C)O |  | inactive |
| O=C(O)Cc1cc(I)c(Oc2ccc(O)c(I)c2)c(I)c1 |  | inactive |
| NC(=O)c1nc(-c2cccc(-c3cc(F)ccc3OCC(F)(F)C(F)(F)F)c2)n[nH]1 | 91.9 µM (active) |  |
| Cc1occc1C(=O)Nc1ccc(C(=O)N2CCC(F)(F)/C(=C\C(=O)N3CCC(N4CCCCC4)CC3)c3ccccc32)cc1 | 12.3 µM (active) |  |
| NCc1cccc(C2CCN(C(=O)c3ccc(C#Cc4ccccc4F)o3)CC2)c1 | 15.5 µM (active) |  |
| c1ccc2ccccc2c1 | 0.0736 µM (active) |  |
| CCCCCCCCCCCCO |  | inactive |
| C[C@]12CC[C@@H]3c4ccc(O)cc4CC[C@H]3[C@@H]1CCC2=O |  | inactive |
| Cc1cn([C@H]2C[C@H](N=[N+]=[N-])[C@@H](CO)O2)c(=O)[nH]c1=O |  | inactive |
| Cc1cccc2ccccc12 |  | inactive |
| CC1=CC(=O)/C(=C(/C)O)C(=O)O1 |  | inactive |
| CN(C[C@@H](CC[N+]12CCC(C3CCCCC3)(CC1)CC2)c1ccc(Cl)c(Cl)c1)C(=O)c1cc(C(F)(F)F)cc(C(F)(F)F)c1 | 24.9 µM (active) |  |
| CCCOC(=O)c1cc(O)c(O)c(O)c1 | 8.44 µM (active) |  |
| CCCCCCCCOC(=O)c1cc(O)c(O)c(O)c1 | 63.2 µM (active) |  |
| CN(C)c1ccc(C(=C2C=CC(=[N+](C)C)C=C2)c2ccc(N(C)C)cc2)cc1 | 3.23 µM (active) |  |
| Cc1ccc2oc(CN(Cc3ccccc3)C(=O)Nc3c(F)cc(F)cc3F)c(-c3ccc(Cl)cc3)c2c1 |  | inactive |
| O=CCCCC=O |  | inactive |
